# From PubChem BioAssay
# Shiga inhibitor: Shiga toxin inhibition. Vero cells, Shiga toxin protein synthesis inhibition reporter. inhibition, % at 38.7 µM. actives 9.2% (n = 290,000). AID 2315; in the data active = inhibition mostly above about 28%, no sharp cut-off; inactive = mostly below about 43%
# Pf growth 48h: inhibits P. falciparum growth in the first generation, 48 h; Potency, µM (highest dose often 28.7 µM), hits mostly inhibitors; P. falciparum luciferase growth in erythrocytes, 48 h; actives 5.9% (n = 310,000); AID 504832
#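 First compound was added to culture medium, then infected red cells at 0.1% parasitemia and 2% hematocrit (final). After incubation at 37 C under 5% CO2, luciferase detection reagent was dispensed and light output recorded.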
# Cycloheximide cs: counter-screen for Shiga toxin inhibitors: cycloheximide protein synthesis inhibition; cell reporter, cycloheximide protein synthesis inhibition counterscreen; max response, %; actives 12% (n = 300,000); in the data active = max response mostly above about 13%, no sharp cut-off; inactive = mostly below about 14%; note: read at 38.3 µM for the half of the compounds with a filed dose
# Pf growth 96h: inhibits malaria parasite growth, 96 h. Potency, µM (series often up to 28.7 µM), most hits filed as inhibitors. actives 6.9% (n = 320,000). P. falciparum luciferase reporter growth, 96 h
#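 Compounds incubated with erythrocytes infected by luciferase-expressing P. falciparum (2% hematocrit, 0.05% parasitemia final) for 96 hours, 37 C in 5% CO2. Growth inhibition scored as decreased luciferase luminescence.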
# Numbers stand for hits; . = inactive; ? = inconclusive; / = not tested or not shown; [ ] = remark or other dose. Shown are actives, neighbours in structure and some others; about 21% of the full set was active somewhere. Unless noted, calls come from the whole dose curve; as a rule, active = well fitted inhibition curve with a large enough effect; inconclusive = small, poorly fitted or top-dose-only effect, or another doubt; inactive = no such curve, though single readings can be large or run the other way.
SMILES,Shiga inhibitor,Pf growth 48h,Cycloheximide cs,Pf growth 96h
Cn1nc(-c2ccccc2)c(/C=N/O)c1Cl,.,.,.,?
FC(F)(F)c1cnc(-c2cnc(-c3ccncc3)nc2)c(Cl)c1,.,.,20,.
COC(=O)c1ccc(C2NC(=O)c3c(sc(C)c3C)N2)cc1 (configuration not stated),.,.,.,.
O=C1NC(=Nc2ccccc2)S/C1=C\c1cccn1-c1ccccc1,61,/,47,?
CC1CC(=O)c2cnc(Nc3cccc(C(F)(F)F)c3)nc2C1 (configuration not stated),.,.,.,.
O=C(CNC(=O)c1cccc(F)c1)OCC(=O)N1CCN(C(=O)c2ccco2)CC1,.,.,.,.
O=C(Nc1ccccc1O)c1ccc(C(=O)c2ccccc2)o1,35.0,8.28µM,26.7,?
Cc1ccc(S(=O)(=O)NNC(=S)Nc2ccccc2)cc1,.,.,23,/
CCOC(=O)c1cc(C)nn1-c1nc(Cl)cc(OC)n1,.,.,.,.
CC(C)(C)CC(=O)Nc1cccc(-c2cn3cccnc3n2)c1,87,.,38,.[1.15 µM]
COc1cccc(CN2CCN(Cc3cc4ccccc4o3)CC2CCO)c1 (configuration not stated),/,.,.,.
CC(Cc1cccs1)NC(=O)Nc1cccc(Cl)c1 (configuration not stated),69,/,59,?
C/C(=C1/C(=O)N(c2ccc([N+](=O)[O-])cc2)N=C1c1ccccc1)N(C)C,.,.,25,.
Cc1ccc(S(=O)(=O)N2CCN(C(=O)C3CCN(C(=O)c4ccc(F)cc4)CC3)CC2)c(C)c1,/,13.1µM,/,?
O=C(Nc1cccc(S(=O)(=O)N2CCOCC2)c1)c1cn(-c2ccccc2)nc1-c1ccccc1,.,.,.,10µM
COC(=O)C1CCN(Cc2nnc(-c3ccccc3)o2)CC1,58.6,.,24.0,.
CC12CCC(=O)N1C(C(=O)NNC(=O)c1ccccc1)CS2 (configuration not stated),/,.,/,.
Fc1ccc(N2CCN(C(c3cccs3)c3nnnn3C3CCCC3)CC2)cc1 (configuration not stated),.,10.4µM,.,.
CCN(Cc1ccccc1)S(=O)(=O)c1cc2[nH]c(=O)c(=O)[nH]c2cc1C,.,.,.,?
O=C(O)CCc1nn2c3ccccc3nc2n(-c2ccccc2)c1=O,.,.,.,/
COC(=O)Cc1c(C)c2ccc(OCC(C)=O)c(C)c2oc1=O,91.6,.,42.7,/
Cc1[nH]c2ccccc2c1C(=O)CSC(=S)N1CCN(C)CC1,.,.,.,?
O=C(Nc1ccc(Cl)c(S(=O)(=O)N2CCOCC2)c1)c1ccccc1-c1ccc(C(F)(F)F)cc1,.,?,.,?
Cc1ccc2nc(N/N=C/c3ccccc3F)nc(-c3ccccc3)c2c1,.,.,.,?
CN(C)CCCNC(=O)c1cc(C(=O)Cc2ccccc2)c[nH]1,.,.,.,.
SMILES,Shiga inhibitor,Pf growth 48h,Cycloheximide cs,Pf growth 96h
S=C(Nc1ccc(Br)cc1Cl)NN1CCOCC1,.,.,.,.
O=C(N/N=C/c1ccccc1)C1CCCN1C(=O)c1cc([N+](=O)[O-])cc([N+](=O)[O-])c1 (configuration not stated),.,.,.,?
COc1ccc([N+](=O)[O-])cc1Nc1c2ccccc2nc2ccccc12,.,12µM,.,17µM
O=C(NCC(c1ccco1)N1CCCCC1)C(c1ccccc1)c1ccccc1 (configuration not stated),.,?,.,.
N#C/C(C(=O)N1CCOCC1)=C1/SC(Cc2ccccc2Cl)C(=O)N1c1ccccc1 (configuration not stated),.,.,.,?
Cc1ccccc1CS(=O)(=O)Cc1ccc(C(=O)NCc2ccccn2)o1,.,?,.,.
COc1ccc2c(c1)CC/C2=N\OC(=O)c1ccccc1C,135,?,50,?
CN1CCSc2ccc(C(=O)NCc3ccccc3)cc21,24.6,?,10.0,.
O=C(O)C1CCCCC1C(=O)Nc1cc(C(F)(F)F)ccc1Cl (configuration not stated),.,.,.,.
CCOCCCNS(=O)(=O)c1ccc(NC(=O)Cc2c(F)cccc2Cl)cc1,.,?,.,.
NCCCNCCCCNCCCNC(=O)Cc1ccc(O)cc1,.,/,.,/
Cc1cc(SCC(=O)c2ccccc2)n2ncc(-c3ccccc3)c2n1,67,.,61,.
CSCC(O)Cn1ncc2ccccc2c1=O (configuration not stated),.,.,20.9,.
COc1cc(N2CCOCC2)ccc1/C=C1\C(=O)NC(=O)N(C2CCCCC2)C1=O,.,?,.,.
Cc1ccc(N=C(NOC(=O)c2ccccc2)c2nonc2N)c(C)c1,.,?,.,5.9µM
CC(C)(C)c1ccc(/C=C/C(=O)Nc2ccncc2)cc1,67,.,53,.
CN1CCN(C2=C(NS(=O)(=O)c3cccs3)C(=O)c3ccccc3C2=O)CC1,.,?,.,?
